Laboratory results from PMC12136788.
The full ranking holds about 5,800 sequences; the median of “enrichment r” is about 0.68, and the highest 2% start at about 11. Only a sample is shown.

B1: chr13:45957189:45957298:-|CDS|ENSG00000123200|unk|total|mutant (ssRNA)
RNA: GGGAGUUCUACAGUCCGACGAUCUGUUUUUGUUUUCUUCAAACCGGGCACCAUAAAACAAGCUUACACGAGUGCUCCAAUGGCCGACAAUGAAUUACUUCGAUUGAGUCUUCGGUUAUUUAAGCGGAAGACUACUUGCCAUGCCAACAGAGGAUUGAGCAUCA
B2: chrX:130230552:130230660:-|CDS|ENSG00000056277|unk|total|mutant (ssRNA)
RNA: GGGAGUUCUACAGUCCGACGAUCAUCAGAACGUCCAUGUGAUGAAGACAAGACUGAUUCAGAGACAGGAAAGUUGAUCAUGUCCGUCAAUGAGUUUUAUUAUGGAAGGCAUGAAGGAGUCACUGAGAAAGAGCCAAAGACUUACAACAGAGGAUUGAGCAUCA
B3: ENSG00000107863:be:win_2551|CDS|ENSG00000107863|bound_else_gene|NA|bound_elsewhere_windowed (ssRNA)
RNA: GGGAGUUCUACAGUCCGACGAUCUUAAUUCGCCGUCAGCUCUCACAUGACCACGAAUCUGUUGGCCCUCCUAGCCUGGAUGCUCAGCCCAACUCAAAGACAGAAAGAUCAAAAUCAUAUGAUGAGGGUCUGGAUGAUUACAGACAACAGAGGAUUGAGCAUCA
B4: chr20:57651677:57651767:-|3pUTR|ENSG00000124225|msi1_unk|FALSE|overlapping (ssRNA)
RNA: GGGAGUUCUACAGUCCGACGAUCGUUGAGCUGUGUCUUGAAGGCAAAAGAAAAAAAAUUUCUACAGUAGUCUUUCUUGUUUCUAGUUGAGCUGCGUGCGUGAAUGCUUAUUUUCUUUUGUUUAUGAUAAUUUCACUUAACUUUCAACAGAGGAUUGAGCAUCA
B5: ENSG00000124766:be:win_3701|3pUTR|ENSG00000124766|bound_else_gene|NA|bound_elsewhere_windowed (ssRNA)
RNA: GGGAGUUCUACAGUCCGACGAUCUCAGGUUUAUAGCUGUUGUGUUUAAAAAUUGAAAAAAGUGGAAAACAUCUUUGUACAUUUAAGUCUGUAUUAUAAUAAGCAAAAAGAUUGUGUGUAUGUAUGUUUAAUAUAACAUGACAGCAACAGAGGAUUGAGCAUCA
B6: chr4:1716041:1716142:-|3pUTR|ENSG00000168936|msi1|total|mutant (ssRNA)
RNA: GGGAGUUCUACAGUCCGACGAUCAGGCUUCCCCGAGCGCUCAGCAGGUGAAGGCAGCAGGGGCCAUGGCCGGGAGCCAGGCCCCGCUUUGAACUGAGUUUCAAGGGCUGCCAAAGAGGGGCAGUGGGUUGGGGUUGUUUUUACCAACAGAGGAUUGAGCAUCA
B7: chr6:158785413:158785514:-|CDS|ENSG00000092820|msi1|FALSE|unique (ssRNA)
RNA: GGGAGUUCUACAGUCCGACGAUCGAGCUCAUCCAGGACAUCACCCAGAAACUUUUCUUCCUCCAAGUGAAGGAAGGAAUCCUUAGCGAUGAGAUCUACUGCCCCCCUGAGACUGCCGUGCUCUUGGGGUCCUACGCUGUGCAGCAACAGAGGAUUGAGCAUCA
B8: chr10:113876644:113876745:+|CDS|ENSG00000196865|msi1|total|mutant (ssRNA)
RNA: GGGAGUUCUACAGUCCGACGAUCGGUUAAUGAUGCAGAUGCCAGCCUUUGGCAAGAACCCGAAGUUUCCUGCUGGCCAACUCCCGUCAUACUUGGACCUCGUGGAAACAUGUUGUUUUCUUUGAUUGGAGAGGGACACAAAGACAACAGAGGAUUGAGCAUCA
B9: chr1:212686416:212686790:-|three_prime_utr|ENSG00000123685|control|control|control (ssRNA)
RNA: GGGAGUUCUACAGUCCGACGAUCUUGUGCAGAUCCAGCAUGGAGGCCACCCUCAGGAGUGACUUCUCAUCCACCCUGGCAGCUAGUAGGUUCUGCUGUUAUGCAGAGCCAUUUCCUCUAGAAUUUGGAUAAUAAAGAUGCUUACAACAGAGGAUUGAGCAUCA
B10: ENSG00000184117:stop:overlap|stop_codon|ENSG00000184117|stop_codon|NA|stop_codon (ssRNA)
RNA: GGGAGUUCUACAGUCCGACGAUCUGGGCAACUGGAACACGUGGUAUGGGGAGCAGGACCAGGCAGGUCAUUCCUGGUUUUGGUAGAUUUCUAUCCAUACAGUACUUUUGCCAUUUCCUUUGGGAAAAAGACCUUUAAACCAUACAACAGAGGAUUGAGCAUCA
B11: chr20:32237940:32238012:+|3pUTR|ENSG00000101346|msi1_unk|total|mutant (ssRNA)
RNA: GGGAGUUCUACAGUCCGACGAUCUUUCAAAGAUACAAAUAUUUACACCGUUUUAAUCAUGUAAUAUAUACAAUUUAAUGUCCCCGUGUUUUACUUAACCGUGUAUCAUGUUUUCCCUGUUGGUAUGCCGCCUGGAUAAAUGCUCAACAGAGGAUUGAGCAUCA
B12: chr4:152882748:152882856:+|CDS|ENSG00000164144|unk|FALSE|unique (ssRNA)
RNA: GGGAGUUCUACAGUCCGACGAUCCAGAAACUGCUGGCUAAAAAUGGAGAGACUCUUCUUGGGGCCAUUAAUUUUUUCAUUGCUAGUGUGAACACUUUGGUGAAUAAAACCAUUGAAGAUACAUUAAUGACUGUGAAACAGUAUCAACAGAGGAUUGAGCAUCA
B13: chrX:13662881:13662996:+|CDS|ENSG00000176896|unk|total|mutant (ssRNA)
RNA: GGGAGUUCUACAGUCCGACGAUCUCGAAUUCUCUGUCUUCCCAAGACGUUGCAAAACUCAGUGAAAUGAUUGUGCCUGAAAACCGAGCCAUUCAAUUGAAACCUAAGGAAGAGCAUUUUGGGGAUGGUGACCCUGAAUCCACUCAACAGAGGAUUGAGCAUCA
B14: chr10:116672031:116672132:-|3pUTR|ENSG00000165868|msi1|total|mutant (ssRNA)
RNA: GGGAGUUCUACAGUCCGACGAUCCCUUUCCUGCCUUGCAUUAAUGCUAUCUCCCUGUGUACUGUUUCUCUUAAAUGAGCAGACCGAAAUCUGCAGUGUUGGCAGACCGGUGAUGGAGAGGAUGAUAAUUUUAUCUUCUGGCCACAACAGAGGAUUGAGCAUCA
B15: chr2:121605696:121605828:-|CDS|ENSG00000074054|unk|FALSE|unique (ssRNA)
RNA: GGGAGUUCUACAGUCCGACGAUCGAUAGACUAUUUCUCAGACAAACAGAAGUCUGCUGACCUUGAGCAUGACCAGACCAUGUUAGAUAAACUUGUGGAUGGACUUGCUACCUCUUGGGUGAACUCUAGCAAUUACAAGGUAAGCAACAGAGGAUUGAGCAUCA
B16: chr17:64498535:64498649:-|3pUTR|ENSG00000108654|unk|FALSE|unique (ssRNA)
RNA: GGGAGUUCUACAGUCCGACGAUCUUAAACUGAGGCUUUAAUUGAUGUUAAUGCCUUAUGUCAAAUGUAAAGUUAGAAUUUGCUAGGGCUGGGAUAGGGAGUGAUAUUUCUAGGACUUAGACAUUGAAAACUAAUUCAGCCUGUCAACAGAGGAUUGAGCAUCA
B17: ENSG00000124766:be:win_2101|3pUTR|ENSG00000124766|bound_else_gene|NA|bound_elsewhere_windowed (ssRNA)
RNA: GGGAGUUCUACAGUCCGACGAUCUGCCCCCUCUGCAGCCGGAGGAGGAGAUGUUGAGGGGAGGAGGCCAGCCAGUGUGACCGGCGCUAGGAAAUGACCCGAGAACCCCGUUGGAAGCGCAGCAGCGGGAGCUAGGGGCGGGGGCAACAGAGGAUUGAGCAUCA
B18: chr4:75812186:75812332:+|CDS|ENSG00000138768|unk|total|mutant (ssRNA)
RNA: GGGAGUUCUACAGUCCGACGAUCAGAGCAGCUGGAUUCAUCUAACCGUACCAUUGCCAUUUUACAAACUGAGAAAGACAAACCCGAGUUGGAAAUUACAGAUUCUAAAAAAGAACAAGAUGAUCUCUUGGUGCUCUUGGCCGACAACAGAGGAUUGAGCAUCA
B19: ENSG00000198589:be:win_7451|CDS|ENSG00000198589|bound_else_gene|NA|bound_elsewhere_windowed (ssRNA)
RNA: GGGAGUUCUACAGUCCGACGAUCUGAGUCCAUUGAUGUUCACAGACAAAGCCCAGCAGGAUGUUAUCAUGGUCCUCAAGUUUCCCUCCAACUCCCCUGUUACUCACGUGGCAGCCAACACCCAGCCUGGUUUGGCAACUCCCGCAACAGAGGAUUGAGCAUCA
B20: chr4:75597091:75597192:-|CDS|ENSG00000138769|unk|total|mutant (ssRNA)
RNA: GGGAGUUCUACAGUCCGACGAUCUAUAAACUAUUUAAAAUAAAAGGCUCAAAAAUUGAUGGAGAAAAAGCUGAAAAAGGCAACCGAGCUUCAAAUGCCAGCUGUCUCCAUGACAGCCGGACAAGCCACAACAAAACCGUGCCUCAACAGAGGAUUGAGCAUCA
B21: chr17:82078764:82078865:-|3pUTR|ENSG00000169710|msi1_unk|FALSE|overlapping (ssRNA)
RNA: GGGAGUUCUACAGUCCGACGAUCCCGUGGGGUCUGCGCUUGGUCUUUCUGUGCUUGGAUUUGCAUAUUUAUUGCAUUGCUGGUAGAGACCCCCAGGCCUGUCCACCCUGCCAAGACUCCUCAGGCAGCGUGUGGGUCCCGCACCAACAGAGGAUUGAGCAUCA
B22: ENSG00000136451:be:win_1451|CDS_3pUTR|ENSG00000136451|bound_else_gene|NA|bound_elsewhere_windowed (ssRNA)
RNA: GGGAGUUCUACAGUCCGACGAUCCUCCAAUGAAUCUACCCACACCUAUGACAUUAGCCGCCCCUCUCAAUAUAGCAAUGAGACCUGUAGAGAGCAUGCCUUUCUUGCCCCAAGCUUUGCCUACAUCACCGCCUUGGUAAACAGCAACAGAGGAUUGAGCAUCA

Molecular target: T1, UNK ZnF1-6 (called full-length) (human, UniProt Q9C0B0 30-357)
T1 sequence: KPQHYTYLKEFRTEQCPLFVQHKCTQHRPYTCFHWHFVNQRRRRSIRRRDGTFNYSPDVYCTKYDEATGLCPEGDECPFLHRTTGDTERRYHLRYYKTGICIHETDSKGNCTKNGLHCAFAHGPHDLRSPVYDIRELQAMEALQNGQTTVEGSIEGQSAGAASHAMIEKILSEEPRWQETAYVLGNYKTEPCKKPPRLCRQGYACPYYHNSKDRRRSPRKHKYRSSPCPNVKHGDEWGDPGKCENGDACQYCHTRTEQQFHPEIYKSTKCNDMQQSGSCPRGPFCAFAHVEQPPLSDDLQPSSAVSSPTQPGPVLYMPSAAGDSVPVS
Test: nsRBNS (natural sequence RNA bind-n-seq); RBNS binding buffer (assumed for nsRBNS): 25 mM Tris pH 7.5, 150 mM KCl, 3 mM MgCl2, 0.01% Triton X-100, 500 ug/ml BSA, 20 U/ml SUPERase-In, 4 C; UNK is unkempt and MSI1 is Musashi-1; names of the RNAs are library labels; protein concentration not given here; high values mean tight binding

B1 was tested. Which binding signal did it give?
The binding signal was 0.325 enrichment R.

B2 was tested. Which binding signal did it give?
Its binding signal is 0.608 enrichment R.

B3 was tested. Which binding signal did it give?
Its binding signal is 0.436 enrichment R.

For B4, which binding signal is on record?
Its binding signal is 1.22 enrichment R.

Which binding signal does the source give for B5 here?
The binding signal was 0.65 enrichment R.

Which binding signal does the source give for B6 here?
Its binding signal is 0.696 enrichment R.

How did the binding signal turn out when B7 was run?
The binding signal was 0.521 enrichment R.

How did the binding signal turn out when B8 was run?
The binding signal was 0.577 enrichment R.

With B9 as the binder, how does the binding signal read?
Its binding signal is 0.63 enrichment R.

B10 was tested. Which binding signal did it give?
The binding signal was 0.898 enrichment R.

B11 was tested. Which binding signal did it give?
Its binding signal is 0.548 enrichment R.

For B12, which binding signal is on record?
Its binding signal is 0.365 enrichment R.

B13 was tested. Which binding signal did it give?
Its binding signal is 0.441 enrichment R.

B14 was tested. Which binding signal did it give?
The binding signal was 0.548 enrichment R.

For B15, which binding signal is on record?
Its binding signal is 0.726 enrichment R.

For B16, which binding signal is on record?
Its binding signal is 0.878 enrichment R.

For B17, which binding signal is on record?
The binding signal was 1.41 enrichment R.

How did the binding signal turn out when B18 was run?
Its binding signal is 0.434 enrichment R.

B19 was tested. Which binding signal did it give?
Its binding signal is 0.743 enrichment R.

With B20 as the binder, how does the binding signal read?
Its binding signal is 0.872 enrichment R.

How did the binding signal turn out when B21 was run?
The binding signal was 0.749 enrichment R.

How did the binding signal turn out when B22 was run?
Its binding signal is 1.48 enrichment R.
